Records with an inconclusive call do not appear. Active and inactive are the calls of the source. Rule for the calls: active = hit-call score of the fitted dose curve at least 0.9, where 1 is the maximum; inconclusive = response in the unintended direction; inactive = score below 0.9.
Tests used:
[1] = target: Estrogen receptor beta (Homo sapiens) (UniProt Q92731); assay: ATG_hERb_XSP1: Attagene TRANS-FACTORIAL Multi-Species (XSP1) HepG2 Assay for human Estrogen Receptor (ESR2) (AID 2283788)
How it was run: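 Measured endpoint is transcriptional gain of signal from a GAL4-UAS reporter controlled by chimeric ERβ in HepG2 liver cells. Exposure lasts 24 h alongside 3 nM 6-alpha-fluorotestosterone, with DMSO as negative control.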

[2] = ATG_M_06_XSP1: Attagene TRANS-FACTORIAL Multi-Species (XSP1) HepG2 Assay for M06 Transcription Factor (Internal Marker) (AID 2283790)
Procedure: ATG_XSP1_multi-species_TRANS is a cell-based, multiplexed assay created by modifying the existing Attagene TRANS-FACTORIAL system to include a panel of nuclear receptors from some or all the following species: human (Homo sapiens), mouse (Mus musculus), frog (Xenopus laevis), zebrafish (Danio rerio), chicken (Gallus gallus), and turtle (Chrysemys picta). The ECOTOX-FACTORIAL format uses HepG2, a human liver cell line, with measurements taken at 24 hours after chemical dosing in a 24-well plate. Xsp1 included 3 nM 6-alpha-fluorotestosterone to partially stimulate the androgen receptor.ATG_M_06_XSP1 is one of 29 assay components measured or calculated from the ATG_XSP1_multi-species_TRANS assay. It is designed to make measurements of mRNA induction, a form of inducible reporter, as detected with fluorescence intensity signals by Reverse transcription polymerase chain reaction (RT-PCR) and Capillary electrophoresis technology.This assay endpoint, ATG_M_06_XSP1, was analyzed in the positive analysis fitting direction relative to DMSO as the negative control and baseline of activity. Using a type of inducible reporter, measures of mRNA for gain-of-signal activity can be used to understand the background control at the transcription factor-level as they relate to the gene. Furthermore, this assay endpoint can be referred to as a secondary readout, because this assay has produced multiple assay endpoints where this one serves a background control function. To generalize the intended target to other relatable targets, this assay endpoint is annotated to the background measurement intended target family, where the subfamily is internal marker.
(§1) Human liver HepG2 cells are transiently transfected with multiple reporter transcription units (MRTUs) in 6-well plates using FuGene 6 reagent (Roche; 3 ml FuGene/1 mg DNA). The MRTU constructs are regulated by a cis-regulating element (promoter). […] A major difference between the CIS and TRANS system is that in CIS activities of endogenous TFs are measured, whereas the TRANS assay evaluates changes in activities of exogenous, chimeric NR-Gal4 proteins. […] At the end of 24 hour incubation, total RNA was isolated using TriZol reagent (Invitrogen). The isolated RNA is then reverse-transcribed using oligo(dT) primer and Mo-MLV reverse transcriptase (Invitrogen) with DNAse I (Ambion) treatment for 30 min. […] The fragments were purified using Qiaquick PCR columns (Qiagen), analyzed on an ABI 3130xL genetic analyzer (Applied Biosystems) with peak positions identified by using a set of X-rhodamine (ROX)-labeled MapMarker1000 molecular weight standards (BioVentures). […]

[3] = ATG_M_61_XSP1: Attagene TRANS-FACTORIAL Multi-Species (XSP1) HepG2 Assay for M61 Transcription Factor (Internal Marker) (AID 2283797)
How it was run: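 HepG2 cells transiently transfected with multiplexed GAL4-driven reporter units, dosed 24 h with 3 nM 6-alpha-fluorotestosterone present. Reporter mRNA quantified by RT-PCR, 6-FAM labelling, HpaI digestion and capillary electrophoresis; internal-marker background control, gain of signal versus DMSO.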

[4] = ATG_M_19_XSP1: Attagene TRANS-FACTORIAL Multi-Species (XSP1) HepG2 Assay for M19 Transcription Factor (Internal Marker) (AID 2283798)
How it was run: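 HepG2 cells transiently transfected with multiplexed GAL4-UAS reporter units, dosed 24 h with 3 nM 6-alpha-fluorotestosterone present for partial AR stimulation. Reporter mRNA measured by RT-PCR with capillary electrophoresis; gain-of-signal fitted relative to DMSO.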

[5] = ATG_M_32_XSP1: Attagene TRANS-FACTORIAL Multi-Species (XSP1) HepG2 Assay for M32 Transcription Factor (Internal Marker) (AID 2283799)
How it was run: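 HepG2 cells transiently transfected with multi-species TRANS reporter units, dosed 24 h with 3 nM 6-alpha-fluorotestosterone present. Internal-marker reporter mRNA quantified by RT-PCR and capillary electrophoresis; positive-direction fit versus DMSO.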

[6] = target: Peroxisome proliferator-activated receptor gamma (Homo sapiens) (UniProt P37231); assay: ATG_hPPARg_XSP1: Attagene TRANS-FACTORIAL Multi-Species (XSP1) HepG2 Assay for human Peroxisome Proliferator-activated Receptor gamma (PPARg) (AID 2283800)
Procedure: (§2) ATG_XSP1_multi-species_TRANS is a cell-based, multiplexed assay created by modifying the existing Attagene TRANS-FACTORIAL system to include a panel of nuclear receptors from some or all the following species: human (Homo sapiens), mouse (Mus musculus), frog (Xenopus laevis), zebrafish (Danio rerio), chicken (Gallus gallus), and turtle (Chrysemys picta). The ECOTOX-FACTORIAL format uses HepG2, a human liver cell line, with measurements taken at 24 hours after chemical dosing in a 24-well plate. Xsp1 included 3 nM 6-alpha-fluorotestosterone to partially stimulate the androgen receptor.ATG_hPPARg_XSP1 is one of 29 assay components measured or calculated from the ATG_XSP1_multi-species_TRANS assay. It is designed to make measurements of mRNA induction, a form of inducible reporter, as detected with fluorescence intensity signals by Reverse transcription polymerase chain reaction (RT-PCR) and Capillary electrophoresis technology.The assay endpoint ATG_hPPARg_XSP1 was analyzed in the positive analysis fitting direction relative to DMSO as the negative control and baseline of activity. Using a type of inducible reporter, measures of mRNA for gain-of-signal activity can be used to understand the reporter gene at the transcription factor-level as they relate to the gene PPARg. Furthermore, this assay endpoint can be referred to as a primary readout, because this assay has produced multiple assay endpoints where this one serves a reporter gene function. To generalize the intended target to other relatable targets, this assay endpoint is annotated to the nuclear receptor intended target family, where the subfamily is non-steroidal.
Human liver HepG2 cells are transiently transfected with multiple reporter transcription units (MRTUs) in 6-well plates using FuGene 6 reagent (Roche; 3 ml FuGene/1 mg DNA). The MRTU constructs are regulated by a cis-regulating element (promoter). […] A major difference between the CIS and TRANS system is that in CIS activities of endogenous TFs are measured, whereas the TRANS assay evaluates changes in activities of exogenous, chimeric NR-Gal4 proteins. […] At the end of 24 hour incubation, total RNA was isolated using TriZol reagent (Invitrogen). The isolated RNA is then reverse-transcribed using oligo(dT) primer and Mo-MLV reverse transcriptase (Invitrogen) with DNAse I (Ambion) treatment for 30 min. The one-tenth of the produced cDNA was amplified by PCR using Taq DNA polymerase (Invitrogen) and two reporter sequence-specific primers. The PCR products were fluorescently labeled by primer extension with 6-arboxyfluorescein (6-FAM) 5'-labeled reporter sequence-specific primer (2 min at 95 C, 20 s at 68 C and 10 min at 72 C) and these products were digested with 5U of HpaI (New England Biolabs) for 2h at 37 C. The fragments were purified using Qiaquick PCR columns (Qiagen), analyzed on an ABI 3130xL genetic analyzer (Applied Biosystems) with peak positions identified by using a set of X-rhodamine (ROX)-labeled MapMarker1000 molecular weight standards (BioVentures). The raw capillary electrophoresis data was processed using Attagraph software (Attagene).

[7] = target: mouse Peroxisome Proliferator-activated Receptor gamma (PPARg), Pparg (gene 19016) (UniProt P37238); assay: ATG_mPPARg_XSP1: Attagene TRANS-FACTORIAL Multi-Species (XSP1) HepG2 Assay for mouse Peroxisome Proliferator-activated Receptor gamma (PPARg) (AID 2283802)
How it was run: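 HepG2 cells transiently transfected with GAL4-UAS reporter units driven by mouse PPARg–GAL4 chimera; 3 nM 6-alpha-fluorotestosterone present. After 24 h dosing, reporter mRNA quantified by RT-PCR, fluorescent labelling and capillary electrophoresis; gain of signal versus DMSO.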

[8] = target: Nuclear receptor subfamily 1 group I member 2 (Mus musculus) (UniProt O54915); assay: ATG_mPXR_XSP1: Attagene TRANS-FACTORIAL Multi-Species (XSP1) HepG2 Assay for mouse Pregnane X Receptor (PXR) (AID 2283803)
How it was run: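 Transiently transfected HepG2 cells expressing a receptor-Gal4 chimera drive a GAL4-UAS reporter; 3 nM 6-alpha-fluorotestosterone included. Reporter mRNA read 24 h post-dose by RT-PCR and capillary electrophoresis; gain of signal relative to DMSO.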

[9] = system: zebrafish Peroxisome Proliferator-activated Receptor gamma (PPARg), gene 557037; assay: ATG_zfPPARg_XSP1: Attagene TRANS-FACTORIAL Multi-Species (XSP1) HepG2 Assay for zebrafish Peroxisome Proliferator-activated Receptor gamma (PPARg) (AID 2283801)
Procedure: as §2, with “receptor.ATG_zfPPARg_XSP1” for “receptor.ATG_hPPARg_XSP1”, “ATG_zfPPARg_XSP1” for “ATG_hPPARg_XSP1”
as §1

[10] = target: GAL4 Transcription Factor (Internal Marker), GAL4 (gene 855828) (UniProt P04386); assay: ATG_GAL4_XSP1: Attagene TRANS-FACTORIAL Multi-Species (XSP1) HepG2 Assay for GAL4 Transcription Factor (Internal Marker) (AID 2283789)
How it was run: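 HepG2 cells transiently transfected with multiplexed GAL4-UAS reporter units were exposed for 24 h with 3 nM 6-alpha-fluorotestosterone present. Reporter mRNA was quantified by RT-PCR, FAM labelling, HpaI digestion and capillary electrophoresis; background-control readout, gain-of-signal versus DMSO.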

Sequence of Estrogen receptor beta (Homo sapiens) (Q92731 whole entry, looked up, the tested form may be a part): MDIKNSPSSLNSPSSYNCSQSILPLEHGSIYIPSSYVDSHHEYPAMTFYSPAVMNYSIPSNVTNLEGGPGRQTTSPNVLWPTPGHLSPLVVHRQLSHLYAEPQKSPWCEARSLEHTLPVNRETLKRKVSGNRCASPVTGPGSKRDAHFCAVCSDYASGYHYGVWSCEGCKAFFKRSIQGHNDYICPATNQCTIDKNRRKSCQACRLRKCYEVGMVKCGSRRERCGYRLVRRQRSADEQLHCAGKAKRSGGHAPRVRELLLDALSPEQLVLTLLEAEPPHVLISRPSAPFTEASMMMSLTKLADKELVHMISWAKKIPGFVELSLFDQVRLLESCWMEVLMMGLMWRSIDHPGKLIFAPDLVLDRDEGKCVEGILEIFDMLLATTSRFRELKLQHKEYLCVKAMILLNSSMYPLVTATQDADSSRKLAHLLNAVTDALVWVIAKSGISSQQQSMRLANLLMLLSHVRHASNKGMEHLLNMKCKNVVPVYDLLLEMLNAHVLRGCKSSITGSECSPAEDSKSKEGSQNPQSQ
Sequence of Peroxisome proliferator-activated receptor gamma (Homo sapiens) (P37231 whole entry, looked up): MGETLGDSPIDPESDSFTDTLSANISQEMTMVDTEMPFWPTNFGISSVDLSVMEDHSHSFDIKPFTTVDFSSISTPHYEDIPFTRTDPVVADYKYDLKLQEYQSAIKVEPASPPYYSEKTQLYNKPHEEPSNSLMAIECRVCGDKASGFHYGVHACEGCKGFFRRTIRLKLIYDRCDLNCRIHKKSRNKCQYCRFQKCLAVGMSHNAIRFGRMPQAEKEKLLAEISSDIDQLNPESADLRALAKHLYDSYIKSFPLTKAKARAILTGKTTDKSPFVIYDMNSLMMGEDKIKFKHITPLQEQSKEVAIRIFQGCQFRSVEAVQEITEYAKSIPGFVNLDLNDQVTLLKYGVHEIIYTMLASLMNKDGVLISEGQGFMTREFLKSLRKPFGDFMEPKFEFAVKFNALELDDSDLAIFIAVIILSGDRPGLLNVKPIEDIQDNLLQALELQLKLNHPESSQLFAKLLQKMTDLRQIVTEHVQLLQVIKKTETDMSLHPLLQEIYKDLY
Sequence of mouse Peroxisome Proliferator-activated Receptor gamma (PPARg), Pparg (gene 19016) (P37238 whole entry, looked up, the tested form may be a part): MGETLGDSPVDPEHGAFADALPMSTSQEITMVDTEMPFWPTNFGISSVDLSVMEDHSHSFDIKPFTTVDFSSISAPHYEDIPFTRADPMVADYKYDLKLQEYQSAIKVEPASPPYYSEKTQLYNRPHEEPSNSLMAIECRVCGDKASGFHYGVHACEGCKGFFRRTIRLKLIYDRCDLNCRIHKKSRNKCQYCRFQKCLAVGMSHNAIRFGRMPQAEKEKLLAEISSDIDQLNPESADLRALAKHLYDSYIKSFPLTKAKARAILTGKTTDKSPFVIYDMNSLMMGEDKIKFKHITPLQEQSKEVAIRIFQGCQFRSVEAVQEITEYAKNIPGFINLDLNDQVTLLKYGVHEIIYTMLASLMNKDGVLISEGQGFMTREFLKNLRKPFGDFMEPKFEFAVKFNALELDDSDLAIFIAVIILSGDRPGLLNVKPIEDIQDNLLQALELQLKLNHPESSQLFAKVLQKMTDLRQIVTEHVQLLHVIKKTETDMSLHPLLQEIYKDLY
Sequence of Nuclear receptor subfamily 1 group I member 2 (Mus musculus) (O54915 whole entry, looked up, the tested form may be a part): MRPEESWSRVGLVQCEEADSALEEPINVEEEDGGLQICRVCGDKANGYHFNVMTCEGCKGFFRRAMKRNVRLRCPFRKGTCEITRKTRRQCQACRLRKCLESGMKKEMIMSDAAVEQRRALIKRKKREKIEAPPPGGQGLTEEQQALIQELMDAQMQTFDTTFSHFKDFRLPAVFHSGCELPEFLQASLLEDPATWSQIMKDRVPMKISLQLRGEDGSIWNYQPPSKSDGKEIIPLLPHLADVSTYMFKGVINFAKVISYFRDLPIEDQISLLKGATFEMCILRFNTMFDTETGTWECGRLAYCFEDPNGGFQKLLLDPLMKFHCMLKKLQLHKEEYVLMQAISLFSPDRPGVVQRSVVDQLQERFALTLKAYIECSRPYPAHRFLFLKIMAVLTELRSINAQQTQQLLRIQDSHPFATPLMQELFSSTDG
Sequence of GAL4 Transcription Factor (Internal Marker), GAL4 (gene 855828) (P04386 whole entry, looked up, the tested form may be a part): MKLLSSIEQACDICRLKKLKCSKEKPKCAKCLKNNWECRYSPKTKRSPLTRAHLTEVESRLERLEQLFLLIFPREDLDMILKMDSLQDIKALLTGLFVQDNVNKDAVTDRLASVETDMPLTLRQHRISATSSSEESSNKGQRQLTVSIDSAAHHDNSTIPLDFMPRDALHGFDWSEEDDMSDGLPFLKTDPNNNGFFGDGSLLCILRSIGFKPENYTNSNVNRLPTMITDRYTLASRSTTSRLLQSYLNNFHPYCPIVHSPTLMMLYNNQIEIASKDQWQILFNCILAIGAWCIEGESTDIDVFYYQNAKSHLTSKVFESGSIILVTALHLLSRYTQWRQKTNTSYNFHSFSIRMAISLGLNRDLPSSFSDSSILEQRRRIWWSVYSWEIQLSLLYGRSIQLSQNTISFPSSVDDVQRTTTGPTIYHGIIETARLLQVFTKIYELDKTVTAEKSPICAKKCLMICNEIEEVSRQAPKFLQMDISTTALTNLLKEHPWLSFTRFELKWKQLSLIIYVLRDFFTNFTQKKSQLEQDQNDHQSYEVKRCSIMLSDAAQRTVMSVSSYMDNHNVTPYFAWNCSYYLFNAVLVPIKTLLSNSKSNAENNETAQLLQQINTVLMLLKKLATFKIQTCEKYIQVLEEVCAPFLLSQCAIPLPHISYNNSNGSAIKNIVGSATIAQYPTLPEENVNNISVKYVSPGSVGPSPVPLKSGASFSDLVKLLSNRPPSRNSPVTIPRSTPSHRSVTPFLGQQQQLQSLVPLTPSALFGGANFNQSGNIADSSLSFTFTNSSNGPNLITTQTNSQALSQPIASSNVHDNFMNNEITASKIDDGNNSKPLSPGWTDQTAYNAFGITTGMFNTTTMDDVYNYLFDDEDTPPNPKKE

Question: Which AC50 [1] does the source give for `CC1(C)CCC(=Cc2ccc(Cl)cc2)C1(O)Cn1cncn1` (configuration not stated) here?
Answer: 46.6 µM (active)

Question: What about the outcome [2] of the same molecule?
Answer: inactive

Question: What about the outcome [3] of the same molecule?
Answer: inactive

Question: What about the outcome [4] of the same molecule?
Answer: inactive

Question: What about the outcome [5] of the same molecule?
Answer: inactive

Question: And the outcome [6]?
Answer: inactive

Question: What about the outcome [7] of the same molecule?
Answer: inactive

Question: What about the AC50 [8] of the same molecule?
Answer: 5.78 µM (active)

Question: Which results are given for `CSC(=O)c1c(C(F)F)nc(C(F)(F)F)c(C(=O)SC)c1CC(C)C`?
Answer: outcome [4]: inactive; outcome [5]: inactive; AC50 [6]: 7.26 µM (active); outcome [9]: inactive; AC50 [7]: 3.94 µM (active); AC50 [8]: 0.139 µM (active)

Question: What does the source list for `CCN(CC)C(=O)C(C)Oc1cccc2ccccc12` (configuration not stated)?
Answer: AC50 [1]: 100 µM (active); outcome [2]: inactive; outcome [3]: inactive; AC50 [6]: 48.4 µM (active); outcome [9]: inactive; AC50 [7]: 20.7 µM (active); AC50 [8]: 1.27 µM (active)

Question: With `COP(=S)(OC)Oc1ccc([N+](=O)[O-])c(C)c1` as the molecule, how does the AC50 [1] read?
Answer: 64 µM (active)

Question: And the outcome [10]?
Answer: inactive

Question: What about the outcome [2] of the same molecule?
Answer: inactive

Question: What about the outcome [3] of the same molecule?
Answer: inactive

Question: What about the outcome [5] of the same molecule?
Answer: inactive

Question: What about the AC50 [6] of the same molecule?
Answer: 64.4 µM (active)

Question: And the outcome [9]?
Answer: inactive

Question: And the AC50 [7]?
Answer: 100 µM (active)

Question: What about the AC50 [8] of the same molecule?
Answer: 27.4 µM (active)

Question: For `Cc1c(COC(=O)[C@@H]2[C@H](/C=C(\Cl)C(F)(F)F)C2(C)C)cccc1-c1ccccc1`, which AC50 [1] is on record?
Answer: 100 µM (active)

Question: And the outcome [2]?
Answer: inactive

Question: What about the outcome [3] of the same molecule?
Answer: inactive

Question: What about the outcome [4] of the same molecule?
Answer: inactive

Question: And the outcome [5]?
Answer: inactive

Question: And the outcome [6]?
Answer: inactive

Question: And the AC50 [7]?
Answer: 42.5 µM (active)

Question: What about the AC50 [8] of the same molecule?
Answer: 2.23 µM (active)

Question: For `CC(C)NC(=O)N1CC(=O)N(c2cc(Cl)cc(Cl)c2)C1=O`, which outcome [10] is on record?
Answer: inactive

Question: What about the outcome [4] of the same molecule?
Answer: inactive

Question: What about the outcome [5] of the same molecule?
Answer: inactive

Question: What about the AC50 [6] of the same molecule?
Answer: 31.3 µM (active)

Question: What about the AC50 [7] of the same molecule?
Answer: 30.4 µM (active)

Question: What about the AC50 [8] of the same molecule?
Answer: 12 µM (active)

Question: For `CC1(C)C(C=C(Cl)Cl)C1C(=O)OC(C#N)c1cccc(Oc2ccccc2)c1` (configuration not stated), which AC50 [1] is on record?
Answer: 66.8 µM (active)

Question: What about the outcome [10] of the same molecule?
Answer: inactive

Question: What about the outcome [4] of the same molecule?
Answer: inactive

Question: What about the outcome [5] of the same molecule?
Answer: inactive

Question: And the AC50 [6]?
Answer: 4.23 µM (active)

Question: And the AC50 [9]?
Answer: 3.54 µM (active)

Question: What about the AC50 [7] of the same molecule?
Answer: 13.5 µM (active)

Question: And the AC50 [8]?
Answer: 0.579 µM (active)

Reference: PubChem BioAssay (EPA / NIEHS)
